Compound activity (PubChem BioAssay)
FLuc inh-1 = blocks purified firefly luciferase enzyme activity | 76,000 compounds, 2.5% hits | Potency, µM (highest dose often 115 µM), usual class: inhibitors | P08659 | purified P. pyralis luciferase, luminescence, biochemical; also: % is scaled to controls: 0 for no effect and ±100 for the full control effect; nearly all actives have a fitted effect of over 65% in size
Target sequence (P08659 whole entry, looked up): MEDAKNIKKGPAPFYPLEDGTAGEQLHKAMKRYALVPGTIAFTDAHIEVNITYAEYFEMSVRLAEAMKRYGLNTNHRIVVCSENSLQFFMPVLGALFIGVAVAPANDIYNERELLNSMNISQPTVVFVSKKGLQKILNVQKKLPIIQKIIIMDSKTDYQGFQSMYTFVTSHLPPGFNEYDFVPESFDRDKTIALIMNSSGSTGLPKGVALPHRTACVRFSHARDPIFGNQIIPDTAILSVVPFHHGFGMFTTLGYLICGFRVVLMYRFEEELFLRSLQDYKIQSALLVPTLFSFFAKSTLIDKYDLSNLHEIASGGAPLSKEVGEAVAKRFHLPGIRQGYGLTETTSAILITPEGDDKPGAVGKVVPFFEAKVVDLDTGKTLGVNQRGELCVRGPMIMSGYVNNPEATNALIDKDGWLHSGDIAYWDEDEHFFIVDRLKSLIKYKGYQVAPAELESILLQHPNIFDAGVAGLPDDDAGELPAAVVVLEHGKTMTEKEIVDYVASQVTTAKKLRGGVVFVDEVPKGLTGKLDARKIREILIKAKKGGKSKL
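Luminescence read by CCD imaging after purified firefly luciferase (10nM final) was added to substrate buffer holding 10uM D-luciferin and 10uM ATP, pH 7.5, pre-dosed with compound.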
HEK293 tox = cytotoxic compounds in HEK 293 cells. Potency, µM (titrated, usually from 115 µM), for inactives: top-dose activity change, negative = cytotoxicity, actives largely listed as inhibitors. 94,000 compounds, 6.6% hits. HEK 293 viability, ATP luminescence (CellTiter-Glo), 48-72 h; also: % is scaled to controls: 0 for no effect and ±100 for the full control effect; nearly all actives have a fitted effect of over 60% in size
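Cytotoxicity was scored by loss of ATP-coupled luminescence (CellTiter-Glo) in HEK 293 cells. Compound treatment ran 48 or 72 hr at 37 degree Celsius, 5% CO2, 95% humidity.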
NPR1 antag = antagonists of human natriuretic peptide receptor Npr1; HEK293 hNpr1 GloSensor cGMP, ANP-stimulated luminescence; Potency, µM (doses to about 46.3 µM), for inactives: top-dose activity change, negative = inhibition, most hits filed as inhibitors; 76,000 compounds, 1.6% hits; calls by dose curve; also: % is scaled to controls: 0 for no effect and ±100 for the full control effect; nearly all actives have a fitted effect of over 60% in size
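Compound pre-incubated 30 min at room temperature on GloSensor-loaded HEK293 cells stably carrying hNpr1 and the pGS-40F cGMP biosensor. Stimulation uses hNppA at 0.1 nM final; luminescence is taken at baseline and 20 min post-agonist.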
3T3 cytotox = NIH 3T3 cell cytotoxicity; NIH 3T3 viability, CellTiter-Glo ATP luminescence, 48-72 h; Potency, µM (series often up to 96.7 µM), for inactives: at the top dose activity change, negative = cytotoxicity, most hits filed as inhibitors; 94,000 compounds, 4.3% hits; AID 1345082; also: % is scaled to controls: 0 for no effect and ±100 for the full control effect; nearly all actives have a fitted effect of over 55% in size
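Mouse fibroblast NIH 3T3 cells, 400 per well, received compound via pintool and were incubated for 48 or 72 hr prior to CellTiter-Glo ATP luminescence measurement.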
FLuc SDR no ATP = binders stabilizing firefly luciferase, without ATP | Potency, µM (titrated, usually from 32.7 µM), without a hit: top-dose activation (signal gain), hits mostly activators | 1,300 compounds, 7.8% hits | shares compounds with FLuc inh-1 | Purified FLuc-C-HiBiT, Nano-Glo HiBiT luminescence, no ATP; also: nearly all actives have a fitted effect of over 55% in size
FLuc SDR ATP = firefly luciferase binding stabilization, ATP added. shares compounds with FLuc inh-1. AID 1963319. purified FLuc-C-HiBiT + ATP, HiBiT complementation luminescence. Potency, µM (doses to about 32.7 µM), inactives show at the top dose activation (gain of signal), most hits filed as activators. 1,300 compounds, 8.7% hits;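 also: signal reports ligand binding via conformational change of the enzyme rather than luciferase catalysis; % of control where 0% means no effect; nearly all actives have a fitted effect of over 55% in size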
FLuc inh-2 = blocks firefly luciferase enzymatic activity | purified FLuc-C-HiBiT enzyme, luciferin luminescence | shares compounds with FLuc inh-1 | Potency, µM (titrated, usually from 32.7 µM), inactives show at the top dose activity change, negative = inhibition, usual class: inhibitors | 1,300 compounds, 42% hits; also: % is scaled to controls: 0 for no effect and ±100 for the full control effect; nearly all actives have a fitted effect of over 70% in size
The depositor's hits bear a star; i = inactive; ? = inconclusive; nt = not tested or not shown; [ ] = dose if it differs, or a comment. Only some compounds are listed: those with a hit (about 11% of all), similar ones and a draw of the others. Unless noted, calls follow the shape of the dose curve; as a rule, active = well fitted curve in the direction sought with a large enough effect; inconclusive = small, poorly fitted or top-dose-only effect, or another doubt; inactive = no such curve, though single readings can be large; an effect the other way counts as inactive or inconclusive. Potency is read from the fitted curve at half-maximal effect.

SMILES | FLuc inh-1 | HEK293 tox | NPR1 antag | 3T3 cytotox | FLuc SDR no ATP | FLuc SDR ATP | FLuc inh-2
COc1cccc(-c2cnc3n[nH]c(-c4ccc(F)cc4C)c3n2)c1 | i | -23%[172 µM] | -10%[70.6 µM] | ? | nt | nt | nt
COc1ccc(C2(C(=O)N3CC4CC(C3)[C@H]3CCCC(=O)N3C4)CCCCC2)cc1 (stereo not given in full) | i | -1% | 0% | 3% | nt | nt | nt
Cc1ccccc1C(=O)N1CCCN(c2ccc3nnc(C4CC4)n3n2)CC1 | nt | 4% | nt | -11% | nt | nt | nt
Cc1ccc(N2Cc3c(ncnc3N3CCN(C)CC3)N(C)CC2=O)cc1 | i | -5% | -2% | -27% | nt | nt | nt
Cc1cc(NC(=O)N2CCCC(Cn3cnc4cccnc43)C2)ccc1Br (stereo not given) | i | ? | -7% | ? | nt | nt | nt
COc1ccc(NC(=O)C2CCN(c3cc(C(F)(F)F)ncn3)CC2)cc1 | i | -25% | ? | -21% | nt | nt | nt
COc1ccc(OC)c(CN2CCOc3ccc(C(=O)NCc4ccc(C)cc4)cc3C2)c1 | i | ? | -15% | ? | 13% | 9% | -1%
Cc1ccc(NC(=O)c2ccc3snnc3c2)cc1C | nt | nt | nt | nt | 18% | ? | ?
Oc1cc(-c2nc3ccccc3s2)cc2c1OCCN(Cc1cn[nH]c1-c1ccc(Cl)cc1)C2 | nt | nt | nt | nt | 13% | 8% | -1%
O=C1CC(c2ccccc2)N(C(=O)CNC(=O)c2ccc3ccccc3n2)CCCCCCN1 (stereo not given) | i | -30% | 3% | -17% | nt | nt | nt
O=C(O)COCC(=O)N[C@H]1CCN2C(=O)c3cc(/C=C/c4ccccc4)ccc3NC(=O)[C@H]12 | 7.9µM* | 5% | 2% | i | 29% | ? | ?
O=C(Cc1cccc(Cl)c1)N1CCn2c(nnc2-c2ccccc2)C1 | 2.8µM* | -21% | -24% | ? | 14% | 19% | ?
COc1cccc(N2C(=O)NC(=NC3CCCCC3)C23CCN(Cc2ccc(N(C)C)cc2)C3)c1 (stereo not given) | nt | -15% | nt | -2% | nt | nt | nt
CCC(=O)NCCC1CCN(C(=O)Nc2ccc(C)c(F)c2)CC1 | 11µM* | 9% | -3% | -3% | ? | ? | ?
O=C(Nc1cc(F)cc(F)c1)Nc1cccc(-c2ccc(N3CCOCC3)nn2)c1 | 1.3µM* | 32µM* | 10µM* | ? | ? | ? | 3.1µM*
COc1ccc(F)cc1-c1cccc(C(=O)NCCNC(=O)c2ccc(C)cc2)c1 | nt | ? | nt | -32% | nt | nt | nt
O=C(NC1CCCCC1)[C@@H]1C[C@@H](O)CN1C1CCN(C(=O)c2ccccc2)CC1 | i | 5% | 8% | 1% | nt | nt | nt
COc1ccccc1CCC(=O)NC1CCN(C(=O)c2cc3c(=O)[nH]c(C)cn3n2)CC1 | i | 11% | 1% | 3% | nt | nt | nt
Cc1ccccc1-c1noc(-c2ccc(N3CCCC3)c([N+](=O)[O-])c2)n1 | nt | nt | nt | nt | 22% | ? | ?
Cn1ncc2c(C(=O)Nc3ccccc3Cl)cc(-c3ccccc3F)nc21 | nt | -14% | nt | -30% | nt | nt | nt
Cc1ccc(C2=CC(c3ccccc3F)n3c(nc4ccccc43)N2)cc1C (stereo not given) | nt | nt | nt | nt | ? | ? | 3.1µM*
CNC(=O)c1cc(C2CC2)nc2onc(C3CCN(C(=O)Cc4ccc(F)cc4)C3)c12 (stereo not given) | nt | -20% | nt | ? | nt | nt | nt
O=C(NC1CC1)c1ccc2nc(-c3ccnc(Cl)c3)oc2c1 | nt | 1%[172 µM] | nt | ? | nt | nt | nt
CCCNC(=O)N[C@@H]1C[C@H](Cn2cc(CN(C)C)nn2)[C@@H](O)[C@H]1O | i | 0%[172 µM] | 4%[70.6 µM] | -1%[138 µM] | nt | nt | nt
COc1ccccc1C(=O)NC1CCCN(c2cc(-c3ccc(F)cc3)[nH]n2)C1 (stereo not given) | ? | ? | -18% | ? | nt | nt | nt
SMILES | FLuc inh-1 | HEK293 tox | NPR1 antag | 3T3 cytotox | FLuc SDR no ATP | FLuc SDR ATP | FLuc inh-2
Cc1cccc(N2CCN(C(=O)C3CCCN(Cc4cccnc4)CCC(=O)NCC3)CC2)c1 (stereo not given) | i | ? | -9% | -17% | nt | nt | nt
Cc1ccc(-c2nccn3cc(C(=O)O)nc23)cc1 | i | 3% | 0% | ? | nt | nt | nt
Cc1c(-c2ccccc2)[nH]c2c(CNC(=O)C3=NN(C)C(=O)CC3)cc(Cl)cc12 | 4µM* | 45µM* | -29% | 45µM* | 12% | 9% | ?
COc1ccc(-c2cc(N3CCC(NC(=O)c4cc(C)ccc4C)C3)n[nH]2)cc1 (stereo not given) | i | ? | -11% | ? | nt | nt | nt
O=C(Cn1nc2n(c1=O)CCCC2)Nc1ccc2c(c1)OCO2 | ? | -7% | 0% | i | nt | nt | nt
Cc1ccc(NC(=O)N2CCC(CCNC(=O)c3ccc(F)cc3)CC2)cc1F | 10µM* | ? | -28% | ? | 21% | 13% | ?
COc1ccc(CN2C(=O)[C@@H]3C[C@@H](CN3C(=O)c3cnccn3)Oc3ccccc32)cc1 | i | 3%[172 µM] | 0%[70.6 µM] | ? | nt | nt | nt
CCOC(=O)N1CCc2c(sc(NCc3cccc(F)c3)c2C(=O)Nc2ccc(OC)cc2OC)C1 | nt | nt | nt | nt | 4% | ? | 2.5µM*
CNC(=O)CCn1ncc2cc(OCc3ccccc3-c3cc(Cl)ccc3OC)ccc21 | i | ? | -11% | ? | nt | nt | nt
CCOc1cccc(-c2nc(C3CCOC3)no2)c1 (stereo not given) | 13µM* | i | 1% | 1% | 13% | 11% | -3%
CN1c2cccnc2CN(C2CCCCC2)CC[C@H]1CO | i | -1%[230 µM] | 1%[70.6 µM] | -7%[230 µM] | nt | nt | nt
COc1ccc(C(=O)NCC2Cc3cc(C)cc(-c4nc5ccccc5s4)c3O2)c(OC)c1OC (stereo not given) | nt | nt | nt | nt | 15% | 11% | 1%
O=C(C1CC1)N1CCN(c2ccc3nnc(C4CC4)n3n2)CC1 | nt | -12%[172 µM] | nt | ? | nt | nt | nt
COc1ccccc1N1CCCc2ncc(C(=O)Nc3ccc4[nH]ccc4c3)cc21 | i | ? | -13%[70.6 µM] | ? | nt | nt | nt
Cc1oc2c(c1C(=O)N1CCN(c3ccccc3)CC1)CN(Cc1ccc(F)cc1)CC2 | i | ? | ? | ? | nt | nt | nt
COc1ccccc1-c1[nH]ncc1CN1CCn2nnc(CCC(=O)N3CCCC3)c2C1 | i | -2% | 13% | -3% | nt | nt | nt
CC[n+]1c(/C=C/N(C)c2ccccc2)n(-c2ccccc2)c2ccc(-c3nc4ccccc4s3)cc21 | nt | nt | nt | nt | 9% | 7% | ?
Cc1ccc(-n2ncc3c(N4CCCCCC4)ncnc32)cc1 | nt | nt | nt | nt | 1.8µM* | 0.88µM* | 0.2µM*
CCCN(C)C(=O)c1ccc(-c2nnc3ccc(NC(=O)C4CCC4)cn23)cc1 | i | ? | -3% | -19% | nt | nt | nt
CCC(=O)N1CCc2c(C(=O)O)cccc21 | 28µM* | -8% | -5% | -24% | 9% | 19% | -13%
CCOCC1(C)COc2ccc(C(=O)Nc3ccccc3)cc2N1 (stereo not given) | 10µM* | ? | -4%[70.6 µM] | ? | 22%[49.3 µM] | 13%[49.3 µM] | ?
